Rows were chosen to be rich in hits. Some 1.7% of all compounds tested hit in one or more screens of this group.
Glioma ERSR ind: inducers of ER stress response in human glioma cells | U87-MG GRP78 promoter luciferase reporter, 16 h | Potency, µM, hits mostly activators | hit rate 0.02% among 420,000 | AID 602332; note: series mostly up to about 76 µM; nearly all actives have a fitted effect of over 35% in size
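Stably transfected U87-MG glioma cells carrying a GRP78-based luciferase sensor; 16 h compound incubation. Luminescence end-point read 10 min after Bright-Glo addition at room temperature.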
TrxR1 inh: rat TrxR1 inhibition; O89049; Potency, µM (top dose mostly 114 µM), hits mostly inhibitors; recombinant rTrxR1, NADPH fluorescence consumption, selenite substrate; hit rate 1% among 390,000; note: nearly all actives have a fitted effect of over 65% in size
Target sequence (O89049 whole entry, looked up): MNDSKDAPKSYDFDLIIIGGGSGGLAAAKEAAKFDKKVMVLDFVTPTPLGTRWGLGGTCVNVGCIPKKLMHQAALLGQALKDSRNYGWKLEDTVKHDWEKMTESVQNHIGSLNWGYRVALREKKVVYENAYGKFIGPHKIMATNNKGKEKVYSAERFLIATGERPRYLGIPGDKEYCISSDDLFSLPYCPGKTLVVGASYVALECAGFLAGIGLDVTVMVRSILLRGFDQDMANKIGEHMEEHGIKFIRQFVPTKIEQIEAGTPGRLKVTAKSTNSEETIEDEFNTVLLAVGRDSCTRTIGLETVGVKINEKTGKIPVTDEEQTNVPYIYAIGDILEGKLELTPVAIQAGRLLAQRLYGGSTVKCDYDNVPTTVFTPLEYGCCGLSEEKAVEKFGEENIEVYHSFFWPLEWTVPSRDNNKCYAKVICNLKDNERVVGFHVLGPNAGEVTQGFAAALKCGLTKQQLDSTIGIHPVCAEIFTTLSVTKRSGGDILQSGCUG
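Rat TrxR1 (90 nM in the dispensed reagent) was pre-reduced with 400 uM NADPH for 5 min at room temperature, then incubated with compound for 15 min. After 400 uM selenite was added, NADPH fluorescence (Ex 340/Em 450 nm) was followed for 8 min.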
ALOX12 inh: inhibitors of human 12S-lipoxygenase ALOX12; P18054; purified 12hLO, xylenol orange hydroperoxide absorbance; Potency, µM (titrated, usually from 108 µM), usual class: inhibitors; hit rate 1.1% among 580,000
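Purified human 12hLO at 150 nM in 25 mM Hepes, 0.01% Triton X-100, pH 7.0, preincubated 15 min at room temperature with compound. Reaction started with 40 uM arachidonic acid, 30 min at room temperature. Hydroperoxide measured by Fe-xylenol orange, 573/405 nm absorbance ratio.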
TrxR1 substrate: substrates of rat thioredoxin reductase 1. AID 588456. hit rate 0.01% among 390,000. Potency, µM (highest dose often 114 µM). O89049. purified TrxR1 substrate turnover, NADPH consumption readout; note: nearly all actives have a fitted effect of over 50% in size
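Rat TrxR1, dispensed at 90 nM, was prereduced with 400 uM NADPH (final) for 5 min at ~22 deg C, then incubated with compound 15 min before 400 uM selenite. A first-read NADPH fluorescence drop versus no-compound background flagged substrates.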
IDH1 R132H inh: inhibitors of human mutant IDH1 R132H; O75874; IDH1-R132H enzyme, NADPH consumption, diaphorase/resazurin fluorescence; Potency, µM (series often up to 76.6 µM), usual class: inhibitors; hit rate 0.093% among 390,000; AID 602179; note: nearly all actives have a fitted effect of over 65% in size
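IDH1-R132H (0.5 ug/mL dispensed) in pH 7.5 Tris buffer was preincubated 30 min with compound, then given a substrate mix of 0.016 mM NADPH and 2 mM alpha-KG for 80 min at room temperature; remaining NADPH was read by diaphorase/resazurin fluorescence.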
Anesthetic bind: binds horse apoferritin like a general anesthetic | P02791 | apoferritin/1-aminoanthracene competitive binding, fluorescence | Potency, µM (series often up to 77.5 µM), actives largely listed as inhibitors | hit rate 0.074% among 350,000 | AID 485281; note: nearly all actives have a fitted effect of over 20% in size
Target sequence (P02791 2-175 limits assumed): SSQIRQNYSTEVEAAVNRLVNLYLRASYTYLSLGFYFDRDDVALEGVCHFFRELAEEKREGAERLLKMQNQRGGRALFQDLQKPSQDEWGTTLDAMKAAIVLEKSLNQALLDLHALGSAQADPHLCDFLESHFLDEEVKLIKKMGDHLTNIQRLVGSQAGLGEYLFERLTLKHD
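Horse-spleen apoferritin (10 uM) in 50% saturated 1-aminoanthracene in PBS was incubated 10 min at room temperature with compound. Fluorescence (ex 380, em 535 nm) was normalized to free and bound 1-AMA, with concentration-response fitted by a four-parameter Hill equation.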
A number is an active result; i = inactive; ? = inconclusive; nt = not tested or not shown; [ ] = remark or other dose. Calls come from the whole dose curve; as a rule, active = well fitted curve in the direction sought with a large enough effect; inconclusive = small, poorly fitted or top-dose-only effect, or another doubt; inactive = no such curve, though single readings can be large; an effect the other way counts as inactive or inconclusive.

SMILES	Glioma ERSR ind	TrxR1 inh	ALOX12 inh	TrxR1 substrate	IDH1 R132H inh	Anesthetic bind
O=C(O)CC(Sc1n[nH]c(=S)s1)C(=O)O (centres undefined)	i	i	2µM	i	i	i
CCN1CCc2nc(N)oc2CC1	i	22µM	i	i	i	nt
O=C(Nc1ccccc1)N[C@H]1[C@H](O)[C@@H](N2CCOCC2)[C@@H]2OC[C@H]1O2	nt	nt	i	nt	nt	nt
Oc1ccc(Br)cc1/C=N/NC(=S)NCCc1ccccc1	i	i	?	i	i	i
CCOc1ccc(-n2c(C)cc(/C=C3/C(=N)N4C(=NC3=O)SN=C4S(C)(=O)=O)c2C)cc1	i	i	35µM	i	i	i
O=c1c2ccccc2c(-c2cccs2)nn1CC(O)COCc1ccccc1 (centres undefined)	nt	nt	i	nt	nt	nt
CSc1cccc(NC(=O)NCc2ccc(Cl)cc2Cl)c1	nt	nt	i	nt	nt	nt
Cn1cc(C2CC2)c2nc(COc3ccccc3)cn2c1=O	nt	nt	i	nt	nt	nt
NC(=O)c1c(NC(=O)CSc2nnc(-c3ccco3)n2-c2ccccc2)sc2c1CCC2	i	?	?	i	i	22µM
COc1cccc(C(=O)NC(=S)Nc2ccc(N3CCCC3)cc2)c1	i	i	?	i	i	?
COc1ccc(-n2nc3ccc(NC(=O)CSc4ccccc4)cc3n2)cc1Cl	nt	nt	i	nt	nt	nt
OCC1OC(C(N=Nc2ccccc2)=NNc2ccccc2)C(O)C1O (centres undefined)	nt	nt	i	nt	nt	nt
CC1C(=O)Nc2ccc(-c3csc(NC4CCCC4)n3)cc21 (centres undefined)	nt	nt	16µM	nt	nt	nt
CC1CCN(S(=O)(=O)N2CCCC(c3nc4ccccc4o3)C2)CC1 (centres undefined)	nt	nt	i	nt	nt	nt
O=C(NC(=S)Nc1ccccc1N1CCOCC1)c1ccc(-c2ccccc2F)o1	i	i	25µM	i	i	i
COc1ccc(N2C(=O)CC(NCC#N)C2=O)cc1 (centres undefined)	i	31.6µM	i	i	i	i
COc1cc(NCCC(=O)c2cccs2)c(OC)cc1Cl	i	18µM	i	i	i	i
CC(=O)c1ccc(OCCCN2CCCCC2)cc1	i	i	?	i	i	i
CCc1cc(C(=O)c2ccc(C)cc2)c(NC(=O)CCl)s1	?	31.6µM	i	i	i	i
CCNC(=O)C1CCCN(C(=O)c2ccc(C#N)cc2)CC1 (centres undefined)	i	nt	i	nt	nt	nt
CC(=O)N(C)/C=C1\Sc2ccccc2C1=O	i	i	35.5µM	i	i	i
O=S(=O)(NC[C@H]1Cn2c(-c3ccc(F)cc3)cnc2CO1)c1ccc(Cl)cc1	nt	nt	50.1µM	nt	nt	nt
CC(C)CC(=O)Nc1ccc2oc(-c3ccc(Cl)cc3)nc2c1	nt	nt	i	nt	nt	nt
CN(Cc1ccco1)C(=O)CCc1nc2sc3c(c2c(=O)[nH]1)CCCC3	i	18µM	nt	i	i	i
CC(C)C(=O)N1Cc2ccccc2CC2(CCCN2Cc2ccccn2)C1 (centres undefined)	nt	nt	i	nt	nt	nt
SMILES	Glioma ERSR ind	TrxR1 inh	ALOX12 inh	TrxR1 substrate	IDH1 R132H inh	Anesthetic bind
O=C(/C=C/c1ccccc1O)c1ccco1	?	i	i	i	i	i
CCN(CC)CCC=C(c1cccs1)c1cccs1	i	22.4µM	50.1µM	i	i	nt
CCCN(C(=O)c1cc(-c2ccco2)nc2ccccc12)c1c(N)n(Cc2ccccc2)c(=O)[nH]c1=O	i	28.2µM	?	i	i	nt
COC(=O)[C@@]1(Sc2ccc(C)cc2)CC(=O)N[C@@H]1c1ccco1	nt	nt	39.8µM	nt	nt	nt
CCCn1c(CC)nc([N+](=O)[O-])c1S(=O)(=O)c1ccccc1	i	0.32µM	i	i	i	i
CCOc1ccccc1NC(=O)c1nc(S(=O)(=O)Cc2ccccc2F)ncc1Cl	i	?	nt	i	nt	nt
O=c1cc(O)c2sc3nc(-c4cccs4)cc(-c4cccs4)c3c2[nH]1	nt	nt	10µM	nt	nt	nt
COc1cc(C(=O)OC(C)C(=O)Nc2c(C)n(C)n(-c3ccccc3)c2=O)cc(Cl)c1OC (centres undefined)	nt	nt	i	nt	nt	nt
C[C@@](N)(C(=O)O)c1ccc(P(=O)(O)O)cc1	i	nt	13µM	nt	nt	nt
COc1ccc2c(c1)CC/C(=C/c1cc(OC)c(OC)c(OC)c1)C2=O	i	i	i	i	i	i
CC(C)c1ccccc1OCCNC(=S)NC(=O)c1cccnc1	i	i	40µM	i	i	?
CCOc1ccc(C(=O)N2CCCCCC2)cc1	i	i	i	i	i	i
Cc1cccc(C)c1NC(=O)c1nc(S(=O)(=O)Cc2ccccc2)ncc1Cl	i	16µM	i	i	i	i
O=C(Oc1ccc([N+](=O)[O-])cc1)c1cncc(Br)c1	i	18µM	i	i	i	i
Cc1noc(C)c1-c1nccc(N2CCNCC2)n1	i	nt	?	nt	nt	i
Cc1nn(-c2ccc(Cl)cc2)c2[nH]c(=O)c(CNCc3ccc4c(c3)OCO4)cc12	i	22.4µM	i	i	i	?
CCN1CCN(C(=O)C2COc3ccccc3O2)CC1 (centres undefined)	i	?	i	i	i	i
CN(C)c1ccc(/C=C/c2ccc3c4ccccc4ccc3[n+]2-c2ccccc2)cc1	i	i	?	i	29µM	?
COc1ccc(C(=O)NCc2ccc3c(c2)OCO3)cc1	i	i	i	i	i	i
O=C(CCSC1=NCCCN1)c1ccc(F)cc1	i	?	45µM	i[11.4 µM]	i	nt
CC(=O)Nc1ccc(NC(=O)c2cc(-c3cccnc3)nc3ccccc23)cc1	nt	nt	i	nt	nt	nt
C[S+](=O)([O-])N1Cc2ccccc2CC12CN(C(=O)c1ccc(Cl)nc1)C2	nt	nt	i	nt	nt	nt
CN1CC=C2C(C#N)=C(N)C(C#N)(C#N)[C@H](c3cccc(Cl)c3)C2C1 (some centres undefined)	i	i	i	i	i	i
O=C(/C=C/c1cc(Br)ccc1O)c1ccco1	i	35.5µM	?	i	i	i
CN(CCCc1[nH]nc(N)c1C#N)c1nc(-c2cccnc2)nc2ccccc12	nt	nt	i	nt	nt	nt

High-throughput results from PubChem.
